Bioassay records deposited in PubChem BioAssay by National Center for Advancing Translational Sciences (NCATS).
Only some compounds are listed: those with a hit (about 4.2% of all), similar ones and a draw of the others.
TCR act = T cell receptor activation; primary human leukocytes, anti-CD3, IL-2 HTRF, 48 h; Potency, µM (top dose mostly 9.22 µM), actives largely listed as activators; 330,000 tested, under 10 active; AID 504894
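IL-2 release read by HTRF sandwich (Eu cryptate donor, d2 acceptor, 665 nm emission) after 48 hr exposure of primary human leukocytes to compound together with anti-CD3 beads in the absence of co-stimulatory signals.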
ClpP mod = qHTS Assay for Activators of ClpP; ATP-dependent Clp protease proteolytic subunit (Bacillus subtilis (strain 168)), P80244; AID 651965, 2013; purified B. subtilis ClpP, FRET peptide cleavage, 20 min; Potency, µM (top dose mostly 57.5 µM); actives 1.9% (n = 340,000); active = well fitted falling curve with a large enough effect; inconclusive = small, poorly fitted or top-dose-only effect; inactive = no such curve, though single readings can be large or run the other way; also: the source files actives as falling curves though it sought activators and does not explain the sign; nearly all actives have a fitted effect of over 65% in size
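ClpP 10 microg/mL final, pH 8 Tris/KCl buffer with BSA, glycerol, Tween-20; compound pinned in; FRET-FV substrate; RT 20 min; Ex320/Em430; ΔFRET vs ADEP 5.8 microM, DMSO, no enzyme.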
uPA surface inh = inhibitors of cell surface uPA generation; cell surface uPA generation assay, qHTS; Potency, µM (titrated, usually from 38.3 µM), usual class: inhibitors; actives 0.31% (n = 330,000); active = well fitted inhibition curve with a large enough effect; inconclusive = small, poorly fitted or top-dose-only effect; inactive = no such curve, though single readings can be large or run the other way; tested in mouse RAW 264.7 cells; also: nearly all actives have a fitted effect of over 55% in size
Sfp inh = blocks B. subtilis Sfp PPTase activity | Q9F4F7 | actives 3.5% (n = 310,000) | Potency, µM, usual class: inhibitors | AID 1490 | Biochemical Sfp PPTase activity, qHTS;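 also: the enzyme is Sfp with the accession as filed and its product quenches rhodamine fluorescence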
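Reaction rates are the 30-min fluorescence difference (ex 525, em 598 nm) in wells containing 15 nM Sfp, 5 uM rhodamine-CoA and 12.5 uM BHQ-2-YbbR at pH 7.6 with 10 mM MgCl2.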
Of the large screens only hits and unclear results are named; the others gave an inactive call. Unless noted, calls follow the shape of the dose curve; as a rule, active = well fitted curve in the direction sought with a large enough effect; inconclusive = small, poorly fitted or top-dose-only effect, or another doubt; inactive = no such curve, though single readings can be large; an effect the other way counts as inactive or inconclusive.

CN(C)C1C(=O)C(C(N)=O)=C(O)[C@@]2(O)C(=O)C3=C(O)c4c(O)cccc4[C@@](C)(O)C3CC12 (stereo partly specified)	none (no result: TCR act, ClpP mod, uPA surface inh)
Cc1cc(OC(=O)c2cccs2)c2c3c(c(=O)oc2c1)CCCC3	none
Cc1ccc(OCCOc2cccc(C=C3C(=O)NC(=O)NC3=O)c2)c(C)c1	Sfp inh 50.1µM (no result: ClpP mod)
O=C(O)c1ccc[nH]c1=S	Sfp inh 8.91µM (no result: ClpP mod)
CC1(C)N(O)C2CCCCC2N1O (stereo unspecified)	Sfp inh 56.2µM
CC(=O)N1CCN(CC(=O)Nc2ccc(C#N)c(Cl)c2)CC1	none
CCCCCCCCc1ccc(O)cc1	none (no result: Sfp inh)
Cc1ccc(-n2nc(C)cc2NC(=O)COc2cc(C)cc3oc(=O)c4c(c23)CCC4)cc1	ClpP mod 25.1µM (no result: uPA surface inh)
Cc1ccc(N2C(=O)NC(=O)/C(=C\c3ccoc3)C2=O)cc1	Sfp inh inconclusive (no result: ClpP mod)
Cc1cccc2nc(-c3ccccc3)c(-c3ccc(CN4CCC(n5c(=O)[nH]c6ccccc65)CC4)cc3)nc12	ClpP mod 25.1µM (no result: TCR act, uPA surface inh, Sfp inh)
CCCCN1C(=O)/C(=C/c2ccc(N3CCCCCC3)cc2)C(=O)NC1=S	none (no result: ClpP mod, uPA surface inh)
O=C(O)CN1C(=O)CN=C(c2ccccn2)c2cc(Cl)ccc21	Sfp inh 50.1µM
O=C1NC(=S)N(c2ccc(F)cc2)C(=O)/C1=C\c1ccoc1	Sfp inh 20µM (no result: ClpP mod)
NC(=NCc1ccc(Cl)cc1)SCCCc1cnc[nH]1	none (no result: TCR act, ClpP mod, uPA surface inh)
COc1ccc(CC(=O)Nc2ccc(C#N)c(Cl)c2)cc1S(=O)(=O)N1CCOCC1	Sfp inh 50.1µM
CC(=O)Oc1c2c(c(CC=C(C)C)c3c1C(=O)C1=CC4CC5C(C)(C)OC(C/C=C(\C)C(=O)O)(C4=O)[C@]15O3)OC(C)(CCC=C(C)C)C=C2 (stereo partly specified)	Sfp inh 25.1µM (no result: TCR act, ClpP mod, uPA surface inh)
C[C@H](NC(=O)c1[nH]cnc1C(=O)Nc1ccc(Cl)cc1)c1ccccc1	none (no result: Sfp inh)
CN(C)C1C(=O)C(C(N)=O)=C(O)C2(O)C(=O)C3=C(O)c4c(O)cccc4C(C)(O)C3C(O)C12 (stereo unspecified)	Sfp inh 56.2µM
CCN1C(=O)/C(=C/c2ccc3c(c2)CCN3CCCCl)C(=O)NC1=S	Sfp inh 44.7µM
O=C1CC=C2C3CC4N(CCC45c4cc(O)c(O)cc4N1C25)CC3=CCBr (stereo unspecified)	ClpP mod 35.5µM (no result: Sfp inh)
CC(C)CN1CCC2(CC1)CCN(C(=O)Oc1ccccc1)CC2	none (no result: TCR act, ClpP mod, uPA surface inh)
Cc1cc(OCC(=O)O)c2c3c(c(=O)oc2c1)CCCC3	ClpP mod inconclusive
Cc1ccc(N2C(=O)NC(=O)/C(=C/c3ccc(-c4ccc(C(=O)O)c(Cl)c4)o3)C2=O)cc1	Sfp inh 31.6µM
CN(C)C(CSC(N)=O)CSC(N)=O	none (no result: TCR act, ClpP mod, uPA surface inh)
Cc1ccc(S(=O)(=O)N(C)C/N=C(\N)N[N+](=O)[O-])cc1	none (no result: ClpP mod)
COc1ccc(OC)c(N2C(=O)/C(=C/c3ccco3)C(=O)NC2=S)c1	Sfp inh 17.8µM
CCCCc1ccc(C(=O)O)nc1	Sfp inh 28.2µM
C=CCNC(=O)c1c(N)n(CCN2CCOCC2)c2nc3ccccc3nc12	ClpP mod inconclusive
Cc1ccc(S(=O)(=O)N(C)CCCC(=O)N2CCN(c3ccccn3)CC2)cc1	ClpP mod 31.6µM
O=C(C[C@H]1C/C=C\C[C@H](NC(=O)OCC2c3ccccc3-c3ccccc32)C(=O)O[C@H](c2ccccc2)CNC1=O)N[C@H](CO)Cc1ccccc1	none (no result: Sfp inh)
NNc1n[nH]c(=S)n1N	Sfp inh 2.82µM (no result: ClpP mod)
CCCCCCCCCCCCCC(=O)OC1C(C)[C@@]2(O)C(C=C(CO)C[C@]3(O)C(=O)C(C)=C[C@H]23)[C@@H]2C(C)(C)[C@]12OC(C)=O (stereo partly specified)	none (no result: TCR act, ClpP mod, uPA surface inh)
Nc1ccc2c(c1)oc1ccccc12	ClpP mod 12.6µM
O=C1NC(=S)N(c2ccc(F)cc2)C(=O)/C1=C/c1ccco1	Sfp inh 25.1µM (no result: TCR act, ClpP mod, uPA surface inh)
CN(C)c1ccc(C=C2C(=O)NC(=O)NC2=O)cc1	none (no result: Sfp inh)
C=CCC[C@@H](Cc1ccc(F)cc1)C(=O)OC[C@H](Cc1c[nH]c2ccccc12)NC(=O)[C@H](CC=C)CC(=O)N(CCO)Cc1ccccc1	uPA surface inh inconclusive (no result: Sfp inh)
Fc1cccc(-c2ccc3c(c2)CN(c2cccc(Cl)c2)Cc2cnnn2-3)c1	ClpP mod 31.6µM (no result: TCR act, uPA surface inh, Sfp inh)
COc1ccc(OC)c([C@H](O)[C@H](C)N)c1	none (no result: TCR act, ClpP mod, uPA surface inh)
CN1CCc2cc(O)cc3c2C1Cc1ccc(O)c(O)c1-3 (stereo unspecified)	Sfp inh 39.8µM (no result: TCR act, ClpP mod, uPA surface inh)
Cc1ccc(CNc2cc(C)nc3nc(-c4ccc(C)cc4)nn23)cc1	none (no result: TCR act, uPA surface inh, Sfp inh)
O=C(O)CC1OCC=C2CN3CCC45c6ccccc6NC4C1C2CC35 (stereo unspecified)	none
O=C1NC(=S)NC(=O)C1=Cc1ccc(OCC(=O)N2CCCC2)cc1	Sfp inh 20µM
O=c1oc(Cl)c(Cl)c2ccccc12	Sfp inh 35.5µM
CC(C)CCn1c(N)c(C(=O)NCc2cccs2)c2nc3ccccc3nc21	ClpP mod 14.1µM (no result: uPA surface inh)
COc1ccc(-c2cc([C@H]3[C@H]4C=CC[C@@H](C)[C@@H]4C(=O)N3Cc3ccccc3)ccc2F)cc1OC	ClpP mod 31.6µM, uPA surface inh inconclusive, Sfp inh inconclusive
O=C1NC(=S)N(c2ccc(Cl)cc2)C(=O)/C1=C/N1CCN(C(=O)c2ccco2)CC1	Sfp inh 44.7µM
C=CCN1CCc2cccc3c2C1Cc1ccc(O)c(O)c1-3 (stereo unspecified)	Sfp inh 44.7µM (no result: TCR act, ClpP mod, uPA surface inh)
COc1ccc(CN2CCN(Cc3ccccc3F)CC2)cc1	Sfp inh 79.4µM
COc1ccc(OC)c(N2C(=O)CC(=O)NC2=O)c1	none
O=C(O)c1cccc2nc3ccccc3nc12	none
C=C1C/C(=C\C)C(=O)O[C@@H]2CCN3CC=C(COC(=O)[C@@]1(C)O)[C@H]23	none (no result: TCR act, ClpP mod, uPA surface inh)
NC(N)=NN=C(/C=C/c1ccc([N+](=O)[O-])o1)/C=C/c1ccc([N+](=O)[O-])o1	Sfp inh 50.1µM (no result: TCR act, ClpP mod, uPA surface inh)
COC(=O)C1=C(c2cccc(OCc3ccccc3)c2)C[C@@H]2CC[C@H]1N2C(=O)NCc1ccccc1OC	uPA surface inh 14.1µM (no result: Sfp inh)
COc1ccc(-c2nc(C(N)=O)c3[nH]c(=O)n(-c4ccccc4OC)c3n2)c(OC)c1	uPA surface inh 11.2µM
COc1ccc(-c2nn(CCC#N)cc2C(=O)NCc2ccccc2)cc1OC	none
O=C1NC(=O)C(=Cc2cccc(OCCOc3ccccc3)c2)C(=O)N1	Sfp inh 44.7µM
O=C1NC(=O)C(=Cc2ccc(OCCOc3ccc([N+](=O)[O-])cc3)cc2)C(=O)N1	Sfp inh 50.1µM (no result: ClpP mod)
C[C@@H]1C[C@H](C)C[C@H](C)[C@@H](O)CC(=O)O[C@H]([C@H]2CCC[C@H]2C(=O)O)C/C=C/C=C(/C#N)[C@H](O)[C@@H](C)C1	none (no result: TCR act, ClpP mod, uPA surface inh)
CC1(C)C[C@H]2C=C(C=O)[C@]3(C=O)C[C@]3(C)[C@H]2C1	uPA surface inh 2.24µM, Sfp inh inconclusive
C=CCN1C(=O)/C(=C/c2ccc3c(c2)CCCN3CCC)C(=O)NC1=S	Sfp inh 25.1µM
